Results as given in PubChem BioAssay.
Activity calls are given as the source filed them.

Experiments:
Albumin (Bos taurus) = Albumin (Bos taurus) (UniProt P02769); experiment: bovine serum albumin binders on microarray, profiling panel, artefact control for SMM control protein annotation, biochemical, small-molecule microarray, Alexa647 label, 635/667 nm fluorescence (AID 1118); settings: BSA-A647 binding, fluorescence 635 nm, higher = more signal;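 note: score merges 667 nm emission intensity and signal-to-noise per printed compound spot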
Sequence of Albumin (Bos taurus) (P02769 whole entry, looked up): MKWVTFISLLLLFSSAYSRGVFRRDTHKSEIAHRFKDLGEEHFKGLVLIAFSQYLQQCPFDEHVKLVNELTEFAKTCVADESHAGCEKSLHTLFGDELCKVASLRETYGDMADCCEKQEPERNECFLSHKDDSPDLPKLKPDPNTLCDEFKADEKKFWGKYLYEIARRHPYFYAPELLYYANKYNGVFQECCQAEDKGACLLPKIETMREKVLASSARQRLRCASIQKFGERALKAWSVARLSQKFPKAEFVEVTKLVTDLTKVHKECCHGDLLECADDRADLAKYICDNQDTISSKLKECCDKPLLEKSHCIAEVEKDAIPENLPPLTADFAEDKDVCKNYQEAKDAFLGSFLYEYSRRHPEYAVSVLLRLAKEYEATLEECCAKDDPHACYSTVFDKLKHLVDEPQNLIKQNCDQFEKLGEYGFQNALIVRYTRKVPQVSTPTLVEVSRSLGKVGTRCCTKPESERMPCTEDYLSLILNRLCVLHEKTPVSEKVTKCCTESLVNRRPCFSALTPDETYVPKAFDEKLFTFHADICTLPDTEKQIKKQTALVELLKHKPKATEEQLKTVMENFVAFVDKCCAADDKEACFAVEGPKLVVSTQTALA

[1] = small-molecule microarray binders of probe aXIP, primary screen, biochemical, NeuroSMM set, 635/667 nm fluorescence (AID 1119); settings: higher = more signal, called active from +8 up or from −8 down;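 note: probe is the protein aXip251-270 applied at 1 µg/mL to compound-printed slides; binding of probe to printed compounds measured as 667 nm fluorescence plus signal to noise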
[2] = small-molecule binders of probe aNOTCH3, primary screen, biochemical, small-molecule microarray, 635/667 nm fluorescence (AID 1120); settings: higher = more signal;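 note: probe is a biotin-tagged antibody raised against NOTCH3 rather than NOTCH3 protein; score merges spot fluorescence near 667 nm with spot signal to noise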
[3] = small-molecule binders of probe aNOTCH2, primary screen, biochemical, small-molecule microarray, 635/667 nm fluorescence (AID 1121); settings: higher = more signal;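 note: score merges feature fluorescence read at 667 nm with its signal to noise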
[4] = molecular target: Carbonic anhydrase 2 (Homo sapiens) (UniProt P00918); experiment: CAII small-molecule binders, profiling panel, biochemical, small-molecule microarray, Alexa647-labelled CAII (AID 1122); settings: CAII-A647 binding fluorescence, higher = more signal
[5] = COS7 lysate on small-molecule microarray, probe aHis, 635 nm (AID 1123); settings: COS7 cell lysate, fluorescence, higher = more signal;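 note: z-score combines 667nm fluorescence intensity with signal-to-noise per printed compound spot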
[6] = compound binding in COS7 lysate, probe aLAP1, primary screen, cell lysate, small-molecule microarray (AID 1124); settings: probe aLAP1, fluorescence, higher = more signal;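 note: lysate comes from COS7 cells expressing LAP1 and is applied at 0.3 µg/mL; score merges spot fluorescence near 667 nm with signal-to-noise over triplicate slides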
Sam68 (KHDRBS1) = experiment: Sam68 small-molecule binders, primary screen, biochemical, small-molecule microarray, 635 nm fluorescence (AID 1125); settings: small-molecule microarray binding, higher = more signal;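 note: score merges 667 nm channel intensity with signal to noise over triplicate slides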
[7] = test system: Chordin-like protein 2 (CHRDL2); experiment: CHRDL2 small-molecule binders, primary screen, biochemical, small-molecule microarray, 635 nm fluorescence (AID 1126); settings: small-molecule microarray binding, fluorescence 635 nm; higher = more signal;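 note: printed compound slides probed with Chrdl2 protein at 4 µg/mL for 1 h at 4 C; score merges 667 nm emission intensity with signal to noise over three replicate slides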
[8] = molecular target: Concanavalin-A (Canavalia ensiformis) (UniProt P02866); experiment: ConA small-molecule binders, primary screen, artefact control for SMM control protein annotation, biochemical, small-molecule microarray, Alexa647 label, 635 nm (AID 1127); settings: ConA-A647 binding fluorescence, higher = more signal;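 note: z combines 667 nm emission intensity with signal-to-noise across three replicate slides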
Sequence of Concanavalin-A (Canavalia ensiformis) (P02866 whole entry, looked up): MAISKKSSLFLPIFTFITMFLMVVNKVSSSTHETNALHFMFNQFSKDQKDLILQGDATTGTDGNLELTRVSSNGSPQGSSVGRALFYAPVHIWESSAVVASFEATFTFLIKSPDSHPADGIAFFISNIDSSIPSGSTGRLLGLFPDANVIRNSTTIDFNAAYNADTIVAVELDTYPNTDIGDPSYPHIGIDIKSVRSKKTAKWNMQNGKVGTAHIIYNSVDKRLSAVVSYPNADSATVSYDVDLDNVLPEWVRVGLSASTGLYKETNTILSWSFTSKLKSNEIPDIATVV

[9] = anti-His antibody binders, primary screen, artefact control for SMM control protein annotation, biochemical, small-molecule microarray, 635 nm fluorescence (AID 1128); settings: anti-His Alexa647 antibody binding, higher = more signal;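 note: score merges feature fluorescence with signal-to-noise for each printed compound spot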
[10] = test system: Human papillomavirus type 1a E7 protein (residues 1-88); experiment: HPV1a E7 small-molecule binders, primary screen, biochemical, small-molecule microarray, residues 1-88, 635 nm (AID 1129); settings: small-molecule microarray binding, fluorescence 635 nm; higher = more signal
[11] = molecular target: Focal adhesion kinase 1 (Homo sapiens) (UniProt Q05397); experiment: small-molecule microarray binders of FAK, primary screen, biochemical, 635/667 nm fluorescence, BSA, DTT (AID 1130); settings: PTK2 binding, 635 nm fluorescence, higher = more signal;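 note: composite of spot emission at 667 nm and signal to noise over triplicate slides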
Sequence of Focal adhesion kinase 1 (Homo sapiens) (Q05397 whole entry, looked up): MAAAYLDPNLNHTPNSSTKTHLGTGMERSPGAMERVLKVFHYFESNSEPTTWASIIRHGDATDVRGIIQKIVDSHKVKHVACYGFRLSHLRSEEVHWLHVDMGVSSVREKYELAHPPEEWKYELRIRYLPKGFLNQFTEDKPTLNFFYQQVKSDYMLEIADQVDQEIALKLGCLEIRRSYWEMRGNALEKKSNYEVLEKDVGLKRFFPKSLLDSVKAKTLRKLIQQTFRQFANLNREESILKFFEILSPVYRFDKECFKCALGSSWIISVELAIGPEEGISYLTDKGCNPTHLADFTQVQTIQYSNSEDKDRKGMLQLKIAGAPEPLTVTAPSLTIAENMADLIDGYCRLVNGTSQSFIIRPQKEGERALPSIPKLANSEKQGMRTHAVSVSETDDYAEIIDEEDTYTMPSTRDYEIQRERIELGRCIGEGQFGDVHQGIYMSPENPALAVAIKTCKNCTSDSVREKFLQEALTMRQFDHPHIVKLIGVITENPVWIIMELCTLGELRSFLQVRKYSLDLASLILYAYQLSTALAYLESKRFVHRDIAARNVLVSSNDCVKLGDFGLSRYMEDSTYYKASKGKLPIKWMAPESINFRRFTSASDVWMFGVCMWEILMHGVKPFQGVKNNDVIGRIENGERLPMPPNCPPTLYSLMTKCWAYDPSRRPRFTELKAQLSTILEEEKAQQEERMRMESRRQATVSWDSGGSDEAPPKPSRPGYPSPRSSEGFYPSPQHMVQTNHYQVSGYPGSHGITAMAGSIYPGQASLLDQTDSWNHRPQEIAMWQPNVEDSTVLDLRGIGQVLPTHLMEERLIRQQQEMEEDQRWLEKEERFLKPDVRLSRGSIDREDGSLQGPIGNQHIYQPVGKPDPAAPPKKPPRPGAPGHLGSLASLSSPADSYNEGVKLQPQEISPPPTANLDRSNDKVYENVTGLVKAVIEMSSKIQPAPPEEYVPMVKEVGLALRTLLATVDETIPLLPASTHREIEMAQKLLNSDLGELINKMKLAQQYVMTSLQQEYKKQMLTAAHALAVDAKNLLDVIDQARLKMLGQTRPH

[12] = test system: Fibrinogen (Alexa647-labelled); experiment: fibrinogen binders on compound microarrays, profiling panel, artefact control for SMM control-protein annotation, biochemical, small-molecule microarray, 635/667 nm fluorescence (AID 1131); settings: fibrinogen-A647 binding fluorescence, higher = more signal;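 note: z-score merges 667 nm fluorescence with per-spot signal-to-noise over triplicate slides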
[13] = molecular target: Follistatin (Homo sapiens) (UniProt P19883); experiment: follistatin binders on small-molecule microarrays, primary screen, biochemical, small-molecule microarray, 635/667 nm fluorescence (AID 1132); settings: FST binding, 635 nm fluorescence, higher = more signal
Sequence of Follistatin (Homo sapiens) (P19883 whole entry, looked up): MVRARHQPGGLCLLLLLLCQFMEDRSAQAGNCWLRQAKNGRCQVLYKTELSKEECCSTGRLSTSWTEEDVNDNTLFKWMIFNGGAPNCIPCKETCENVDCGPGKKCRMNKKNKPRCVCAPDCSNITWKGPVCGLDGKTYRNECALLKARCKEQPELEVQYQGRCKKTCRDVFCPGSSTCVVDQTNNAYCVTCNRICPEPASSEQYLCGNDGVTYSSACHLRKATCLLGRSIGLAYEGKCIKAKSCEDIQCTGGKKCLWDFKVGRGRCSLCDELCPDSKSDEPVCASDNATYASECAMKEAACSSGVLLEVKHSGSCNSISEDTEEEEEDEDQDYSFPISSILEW

[14] = molecular target: Fibroblast growth factor 2 (Homo sapiens) (UniProt P09038); experiment: FGF2 binders on small-molecule microarrays, primary screen, biochemical, small-molecule microarray, 635/667 nm fluorescence (AID 1133); settings: small-molecule microarray binding, FGF2, fluorescence 635/667; higher = more signal
Sequence of Fibroblast growth factor 2 (Homo sapiens) (P09038 whole entry, looked up): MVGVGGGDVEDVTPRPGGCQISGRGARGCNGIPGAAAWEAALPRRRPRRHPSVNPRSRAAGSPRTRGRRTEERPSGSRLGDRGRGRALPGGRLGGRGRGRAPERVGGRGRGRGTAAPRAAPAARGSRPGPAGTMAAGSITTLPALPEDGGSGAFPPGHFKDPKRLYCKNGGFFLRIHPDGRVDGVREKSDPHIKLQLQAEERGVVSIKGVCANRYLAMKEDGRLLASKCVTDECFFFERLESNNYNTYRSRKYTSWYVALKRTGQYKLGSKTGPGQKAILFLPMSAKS

[15] = mitochondrial membrane potential change in A549 cells, profiling panel, cell-based, JC-1 fluorescence, basal, 24 h, 100 nL (AID 1138); settings: higher = more signal;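 note: A549 lung adenocarcinoma cells under basal conditions with no added stimulus; test concentration not given here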
Lefty1 = Lefty1 binders on small-molecule microarrays, primary screen, biochemical, small-molecule microarray, 635/667 nm fluorescence (AID 1139); settings: small-molecule microarray binding, fluorescence 635/667; higher = more signal
[16] = test system: wheat germ agglutinin (Triticum aestivum), Alexa647-labelled; experiment: wheat germ agglutinin binders on compound microarrays, profiling panel, artefact control for SMM control-protein annotation, biochemical, small-molecule microarray, 635/667 nm fluorescence (AID 1140); settings: WGA-A647 binding, 635 nm fluorescence, higher = more signal;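 note: score merges 667 nm feature emission with signal to noise over triplicate slides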
[17] = molecular target: Luciferin 4-monooxygenase (Photinus pyralis) (UniProt P08659); experiment: firefly luciferase enzyme inhibitors, primary screen, biochemical, luminescence, purified enzyme, 2006 set (AID 1141); settings: SteadyGlo luminescence, 30 min, higher = more signal, called active from +8 up or from −8 down;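 note: cell-free assay with purified firefly luciferase at 100 ng per well in PBS; test concentration not given here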
Sequence of Luciferin 4-monooxygenase (Photinus pyralis) (P08659 whole entry, looked up): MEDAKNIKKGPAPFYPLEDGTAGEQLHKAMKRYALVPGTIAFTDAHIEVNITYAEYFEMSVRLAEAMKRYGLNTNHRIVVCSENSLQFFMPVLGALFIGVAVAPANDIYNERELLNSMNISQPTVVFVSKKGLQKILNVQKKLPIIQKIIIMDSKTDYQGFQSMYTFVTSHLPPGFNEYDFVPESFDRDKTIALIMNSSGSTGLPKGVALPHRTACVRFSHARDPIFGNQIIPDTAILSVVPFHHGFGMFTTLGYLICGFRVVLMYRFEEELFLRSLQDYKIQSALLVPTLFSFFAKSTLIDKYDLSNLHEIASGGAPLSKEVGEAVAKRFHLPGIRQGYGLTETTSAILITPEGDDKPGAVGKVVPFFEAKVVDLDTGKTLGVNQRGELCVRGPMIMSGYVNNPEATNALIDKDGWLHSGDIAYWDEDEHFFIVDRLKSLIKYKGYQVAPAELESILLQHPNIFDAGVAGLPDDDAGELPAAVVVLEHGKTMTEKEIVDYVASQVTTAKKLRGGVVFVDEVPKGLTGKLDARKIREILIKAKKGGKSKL

Row | Compound | composite z-score (Albumin (Bos taurus)) | composite Z-score [1] | composite z-score [2] | composite z-score [3] | composite z-score [4] | composite z-score [5] | composite z-score [6] | composite z-score (Sam68 (KHDRBS1)) | composite z-score [7] | composite z-score [8] | composite z-score [9] | composite z-score [10] | composite z-score [11] | composite z-score [12] | composite z-score [13] | composite z-score [14] | z-score [15] | composite z-score (Lefty1) | composite z-score [16] | z-score [17]
1 | CC1(C)OCC(C(O)C2=CCCCC2=O)CO1 (stereo not given) | 0.157 | 0.0887 (inactive) | 0.119 | 0.148 | 0.548 | 0.395 | 0.697 | 0.826 | 0.883 | 1.01 | 0.485 | 0.279 | 0.0102 | 0.945 | 0.97 | 0.938 | -0.867 | 1.33 | 0.731 | 0.114 (inactive)
2 | CCc1cccc(NC(=O)O[C@H]2[C@H](OC(=O)Nc3ccc4c(c3)OCO4)[C@@H](OC(=O)Nc3ccc4c(c3)OCO4)[C@@H](OC)O[C@@H]2CO)c1 | 0.539 | 0.108 (inactive) | 0.42 | -0.0714 | 0.645 | 2.42 | 0.665 | 1.29 | 0.463 | 0.638 | 0.646 | 1.25 | -0.106 | 0.992 | 1.03 | 0.528 | -0.321 | 1.36 | 0.809 | -7.34 (inactive)
3 | COc1ccc([Si](C)(C)[C@@H]2[C@@H](CC(=O)N3CCC[C@H]3CO)O[C@]3(C(=O)N(Cc4cccc(N5CCC5=O)c4)c4ccccc43)[C@H]2C)cc1 | 0.263 | 0.188 (inactive) | 0.239 | -0.0288 | 0.14 | 2.25 | 0.317 | 1.31 | 0.453 | 0.811 | 0.97 | 1.18 | 0.418 | 0.809 | 0.907 | 0.402 | 1.04 | 0.917 | 0.81 | -1.69 (inactive)
4 | CC(C)[C@H](NC(=O)OC(C)(C)C)[C@@H](O)CC(=O)OC(C)(C)C | -0.493 | 0.0831 (inactive) | -0.235 | -0.144 | -0.602 | -0.361 | -0.202 | -1.73 | -0.646 | -0.744 | -0.105 | -1.47 | -0.563 | -0.808 | -0.275 | -0.394 | -1.25 | 0.123 | -0.339 | -0.0331 (inactive)
5 | COCCOC(=O)N1C(=O)[C@@]2(c3ccccc31)[C@H](C(N)=O)[C@H]1C(=O)O[C@H](c3ccccc3)[C@H](c3ccccc3)N1[C@@H]2c1ccccc1OCCO | 0.834 | 0.839 (inactive) | 0.198 | 0.0959 | 0.749 | 2.02 | 1.06 | 1.3 | 0.522 | 1.15 | 2.57 | 1.08 | 0.29 | 0.882 | 1.3 | 0.894 | 0.431 | 0.533 | 0.98 | -1.25 (inactive)
6 | CC(CCC(=O)OC[C@H]1O[C@H](C#Cc2ccccc2)C=C[C@@H]1Oc1ccc(C)cc1)=NO[C@@H](C)c1cn([C@H](CO)Cc2ccccc2)nn1 | 0.0449 | -0.684 (inactive) | 0.0026 | -0.0907 | -0.122 | -0.053 | -0.592 | 0.297 | 0.145 | 0.27 | 1.35 | 0.0769 | 0.0915 | 0.716 | 0.335 | 0.61 | -0.97 | 0.393 | 0.587 | 0.991 (inactive)
7 | COCCCNC(=O)[C@@]1(C)c2ccccc2C(=O)N(Cc2ccc(OC(F)(F)F)cc2)[C@H]1c1ccc(CO)cc1 | -0.881 | -0.17 (inactive) | -0.271 | -0.0836 | 0.174 | 0.125 | 0.884 | -1.22 | -0.654 | -0.836 | -0.95 | -1.52 | -0.253 | -1.75 | -0.0328 | -0.553 | 0.332 | -1.02 | -1.18 | -0.159 (inactive)
8 | CN(C)CCCNC(=O)[C@@H]1c2ccccc2C(=O)N(Cc2ccccc2)[C@H]1c1ccc(CO)cc1 | -0.688 | 0.799 (inactive) | -0.0971 | -0.205 | 0.196 | 0.662 | 1.37 | -0.0257 | -0.623 | -0.312 | 0.514 | -0.958 | -0.193 | -0.355 | -0.242 | -0.158 | 1.85 | -0.201 | -0.0107 | -0.784 (inactive)
9 | CC(C)c1ccc(NN2C(C(O)c3ccc4c(c3)OCO4)C=CC3C(=O)N(c4ccccc4)C(=O)C32)cc1 (stereo not given) | 1 | 0.491 (inactive) | 0.166 | -0.0267 | 0.564 | 2.6 | 0.738 | 1.29 | -0.0586 | 1.18 | 1.57 | 1.19 | 0.477 | 1.04 | 1.02 | -0.146 | -0.726 | 0.545 | 0.881 | -1.72 (inactive)
10 | CC(C)=C1C(=O)C(c2ccccc2)=C2CN3C(=O)N(CCc4ccccc4)C(=O)[C@]3(Cc3ccc(F)cc3)[C@H]21 | 0.697 | 1.87 (inactive) | 0.186 | 0.148 | 0.306 | 1.04 | 0.34 | 0.639 | -2.22 | -1.05 | 1.59 | -0.205 | -0.0639 | -1.43 | -0.968 | -0.412 | 1.27 | -1.2 | 0.338 | 0.98 (inactive)
11 | COc1ccccc1CN1C(=O)c2ccccc2[C@@H](C(=O)NCC(F)(F)F)[C@@H]1c1ccc(CO)cc1 | 0.522 | -0.786 (inactive) | -0.15 | -0.167 | 0.595 | 0.839 | 0.0761 | 1.33 | -0.365 | 0.721 | 0.218 | 0.993 | 0.391 | 0.532 | 1.06 | 1.05 | 1.13 | 1.13 | 0.185 | 0.806 (inactive)
